# LmPK inhibitor: blocks Leishmania mexicana pyruvate kinase activity; Q27686; 0.37% of 290,000 active; purified LmPK, Kinase-Glo ATP luminescence, 1 h; AID 1721; Potency, µM (doses to about 57.5 µM), for inactives: at the top dose activity change, negative = inhibition, usual class: inhibitors; also: potency is read from the fitted curve at half-maximal effect; % is scaled to controls: 0 for no effect and ±100 for the full control effect
# Target sequence (Q27686 whole entry, looked up): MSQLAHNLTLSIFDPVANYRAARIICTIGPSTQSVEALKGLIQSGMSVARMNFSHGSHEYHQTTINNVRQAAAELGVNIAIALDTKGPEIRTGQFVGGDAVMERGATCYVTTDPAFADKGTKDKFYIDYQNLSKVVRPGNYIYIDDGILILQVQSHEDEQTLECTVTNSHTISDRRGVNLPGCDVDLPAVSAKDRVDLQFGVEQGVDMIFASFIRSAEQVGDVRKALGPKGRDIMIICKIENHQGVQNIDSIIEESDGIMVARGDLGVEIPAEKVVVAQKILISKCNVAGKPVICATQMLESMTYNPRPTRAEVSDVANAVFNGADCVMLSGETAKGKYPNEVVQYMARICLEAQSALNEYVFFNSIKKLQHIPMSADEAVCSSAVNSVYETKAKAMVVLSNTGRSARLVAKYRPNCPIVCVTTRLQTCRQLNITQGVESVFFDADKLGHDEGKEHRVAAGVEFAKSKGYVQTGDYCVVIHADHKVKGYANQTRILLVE
#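 Pyruvate kinase activity monitored as ATP production (luciferase luminescence). Conditions: 0.1 nM enzyme, 0.5 mM PEP, 0.1 mM ADP, 1 h, RT; normalized against uninhibited and no-enzyme wells.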
# Pf growth 96h: P. falciparum growth inhibition at 96 hours. P. falciparum luciferase reporter growth, 96 h. AID 504834. 6.9% of 320,000 active. Potency, µM (series often up to 28.7 µM), for the others: at the top dose activity change, negative = inhibition, most hits filed as inhibitors; also: potency is read from the fitted curve at half-maximal effect; % is scaled to controls: 0 for no effect and ±100 for the full control effect
#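 Two-generation exposure (96 h) targets delayed-death phenotype. Reporter parasites carrying integrated firefly luciferase, in red cells at 2% hematocrit and 0.05% parasitemia final, kept at 37 C, 5% CO2; luminescence loss indicates inhibition.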
# Pf growth 48h: P. falciparum growth inhibition at 48 hours (one generation); Potency, µM (highest dose often 28.7 µM), for inactives: at the top dose activity change, negative = inhibition, most hits filed as inhibitors; P. falciparum luciferase growth in erythrocytes, 48 h; 5.9% of 310,000 active; also: potency is read from the fitted curve at half-maximal effect; % is scaled to controls: 0 for no effect and ±100 for the full control effect
#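 Erythrocytes infected with P. falciparum carrying an integrated firefly luciferase reporter (2% hematocrit, 0.1% parasitemia final) were exposed to compounds in RPMI 1640 with 0.5% Albumax at 37 C, 5% CO2. Growth inhibition was scored as reduced luminescence.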
# Cycloheximide cs: affects cycloheximide protein synthesis inhibition readout, counter-screen; cell reporter, cycloheximide protein synthesis inhibition counterscreen; max response, %; 12% of 300,000 active; AID 2314; in the data active = max response mostly above about 13%, no sharp cut-off; inactive = mostly below about 14%; also: read at 38.3 µM for the half of the compounds with a filed dose; 0% is about no effect
# Shiga inhibitor: Shiga toxin inhibition; Vero cells, Shiga toxin protein synthesis inhibition reporter; inhibition, % at 38.7 µM; 9.2% of 290,000 active; AID 2315; in the data active = inhibition mostly above about 28%, no sharp cut-off; inactive = mostly below about 43%; also: 0% is about no effect
# * = called active by the depositor; ? = inconclusive; nt = not tested or not shown; [ ] = remark or other dose. The list is not random: actives were taken first. Their share in the collection is about 22%. Unless noted, calls follow the shape of the dose curve; as a rule, active = well fitted inhibition curve with a large enough effect; inconclusive = small, poorly fitted or top-dose-only effect, or another doubt; inactive = no such curve, though single readings can be large or run the other way.
SMILES,LmPK inhibitor,Pf growth 96h,Pf growth 48h,Cycloheximide cs,Shiga inhibitor
CCc1noc(C)c1C(=O)OCC(=O)NC(C)c1ccccc1 (centres undefined),nt,31%,-5%,nt,nt
Cc1cnc(NC(=O)c2cccc(S(=O)(=O)N3CC(C)OC(C)C3)c2)s1 (centres undefined),0%,13µM*,?,11,11
Nc1nc(SCCN2C(=O)c3ccccc3C2=O)n[nH]1,-6%,-9%,nt,-2,-5
COCCCN(C(=O)CCSc1ccc(F)cc1)c1c(N)n(Cc2ccccc2)c(=O)[nH]c1=O,nt,?,12µM*,nt,nt
C(=N\Nc1nc(-c2ccccc2)cs1)/c1ccncc1,0%,?,-23%,43*,51*
c1ccc2sc(NC3=NCN(CC4CCCO4)CN3)nc2c1 (centres undefined),-4%,?,84%,36*,32
ONC(=Nc1ccc(Cl)cc1)c1ccccc1,7%,55%,54%,18*,7
Nc1nccnc1C(=O)OCC(=O)Nc1cccc(S(=O)(=O)N2CCCCC2)c1,3%,?,5%,-3,-8
O=C(COC(=O)c1cc2ccccc2o1)c1ccccc1,0%,?,9%,39*,117*
Cc1c(NS(=O)(=O)c2ccc(Br)cc2)c(=O)n(-c2ccccc2)n1C,2%,?,-21%,17*,18
Cc1cccc(C(C)C)c1-n1nnnc1-c1ccccc1,2%,-7%[5.75 µM],10µM*,-3,36
C/C(=N/NS(=O)(=O)c1ccccc1)c1ccc(NC(=O)C2CC2)cc1,-1%,?,1%,2,30
CN(C)/C=C1\C(=O)N(c2ccc(Cl)cc2)CS1(=O)=O,-18%,127%,39%,36*,86*
N#C/C(=C\c1cn(Cc2ccccc2F)c2ccccc12)C(=O)NCc1ccco1,0%,157%,11%,8,-2
N#Cc1c(NC(=O)c2ccc([N+](=O)[O-])o2)sc2c1CCC2,-14%,52%,76%,28*,97*
COc1ccc(NC(=O)Nc2cccc(Cl)c2Cl)c(OC)n1,-1%,9.3µM*,?,-1,12
CCOC(=O)C1=C(C)N=c2s/c(=C/c3ccccc3)c(=O)n2C1c1ccc(OC)c(OC)c1 (centres undefined),2%,?,?,-4,-9
CC(C)(C)C(=O)N1CCN(c2ccc(NC(=O)c3ccc4c(c3)OCCO4)cc2)CC1,-1%,-22%,?,-5,3
COc1ccc(S(=O)(=O)N2CCC(C(=O)Nc3nccs3)CC2)cc1,-11%,21%,24%,42*,101*
COc1cccc(OCc2cc(C(=O)N(C)Cc3nc4ccccc4[nH]3)no2)c1,4%,37%,-8%,38*,125*
Cc1ccc(C(=O)COc2ccc3c(C)cc(=O)oc3c2)cc1,4%,11%,?,-2,-5
O=C(Nc1cc(S(=O)(=O)N2CCOCC2)ccc1Cl)C(=O)c1c(-c2ccccc2)cc2ccccn12,5%,nt,?,-2,30
Cc1ccc(NC(=O)COc2ccc(Br)cc2CO)cc1,-3%,?,nt,26*,69
Fc1ccc(-c2[nH]ncc2CN(CC2CCC2)CC2CCCO2)c(F)c1 (centres undefined),3%,?,-23%,-1,-4
C/C(=N\NC(=O)c1ccccc1)c1ccc(-n2ccnc2)cc1,4%,25%,6%,37*,60*
SMILES,LmPK inhibitor,Pf growth 96h,Pf growth 48h,Cycloheximide cs,Shiga inhibitor
COc1ccc(/C=N\N=C(N)N)cc1,0%,7%,?,-2,1
Cc1ccccc1NC(=S)N/N=C/C(C)c1ccccc1 (centres undefined),-6%,?,?,16,2
COc1ccccc1CN1CC(=O)N2CSC[C@H]2C1=O,1%,48%,nt,0,-4
Cc1csc(NC(=O)c2sccc2C)n1,14µM*,424%,195%,59*,91*
Cc1cccn2c(=O)c3cc(C(=O)NCc4cccnc4)c(=N)n(CC4CCCO4)c3nc12 (centres undefined),0%,1%,?,6,-2
COCCCNC(=O)CNC(=S)N(Cc1ccccc1)Cc1cccnc1,1%[11.5 µM],10µM*,36%,-3,-9
COC(=O)CC1C(=O)NCCN1C(=O)c1cc(OC)c(OC)cc1OC (centres undefined),0%,-5%,?,-4,39

# Compound activity (PubChem)
